The values that follow come from PubChem BioAssay AID651702 (NMMLSC, 2012).

The whole screen tested about 360,000 compounds, of which about 2,400 (0.67%) were called active. The sample as a whole holds a higher share of actives than the screen did. Unmarked numbers belong to inactive results.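 How the source made its calls: active means inhibition above about 55% (limit read from the data); inconclusive means no clear call, values can overlap the other calls; inactive means the rest.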

This test in a line: LAMP-1 surface exposure blockers, TALL-104 cells – cell-based, flow cytometry, MLPCN library, primary screen (AID 651702). The following applies: TALL-104 LAMP-1 surface exposure, at 10 µM, hits give high values, cells stimulated with thapsigargin and PMA. In general terms: Flow cytometry measures light scatter and fluorescence of single cells or particles in a stream.
In general, inhibition refers to the change of the read-out against control, counted positive when it falls. Turning to `CC1Cc2nc(SCC(=O)Nc3ccccc3F)n(C)c(=O)c2S1` (configuration not stated), the inhibition was 3.3%.

Regarding `COc1ccccc1NS(=O)(=O)c1ccc(C(=O)N2CCN(c3ccccc3O)CC2)cc1`, the inhibition is 2.1%.

Regarding `CCCCCCCCCCOC(=O)Cn1c(COc2cccc(OC)c2)[n+](C)c2ccccc21`, the inhibition was 63.4% (active).

As to `CN1CCN(NC(=O)Nc2ccc(Br)cc2)CC1`, the inhibition is -2%.

Regarding `CN(C)c1ccc(N/C=C/C(=O)C(F)(F)F)cc1`, the inhibition was 0.5%.

For `CN(C)CCNC(=O)c1ccc(-c2cn3c(-c4ccc(Oc5ccccc5)cc4)cnc3cn2)cc1`, the inhibition is 57.2% (active).

With `CCC(C)CN1C(=O)CN(S(C)(=O)=O)CC1(C)C(=O)Nc1ccc2c(c1)OCCO2` (configuration not stated), the inhibition was -2%.

With `Cc1cccc(-c2ncc(CN3CCC(CO)(CCCc4ccccc4)CC3)cn2)c1`, the inhibition was 2.3%.

For the compound `Cc1ccc(S(=O)(=O)N2CCN(C(=O)c3cc(S(=O)(=O)N4CCOCC4)ccc3F)CC2)cc1`, the inhibition was -3%.

`CC(C(=O)NCC1CCCCC1)N(C)Cc1cccc(Cl)c1` (configuration not stated): the inhibition is 0.2%.

As to `Cc1ccc([N+](=O)[O-])c(OCCCNCC(C)O)c1` (configuration not stated), the inhibition was 0%.

As to `COc1ccc(F)cc1C(=O)COC(=O)c1n[nH]c(=O)c2ccccc12`, the inhibition is 3.6%.

On to `Brc1ccc2c(c1)[C@H]1OCC[C@H]1[C@@H](c1cccs1)N2`, for which the inhibition is 1%.

`CC(C)(C)NS(=O)(=O)CC12CCC(CC1=O)C2(C)C` (configuration not stated): the inhibition was -2.4%.

Regarding `O=S(=O)(Nc1ccc(O)c2ccccc12)c1ccc(OC(F)(F)F)cc1`, the inhibition was 60.2% (active).

Regarding `COc1cccc(CN(C)CC2CCCN(CCc3ccc(Cl)cc3)C2)c1OC` (configuration not stated), the inhibition is 75.1% (active).

For `Cc1ccccc1CSc1nnc(CCCCCNC(=O)OC(C)(C)C)o1`, the inhibition was -4.6%.

In the case of `CC(C)(C)c1cc2cccnc2n1Cc1ccccc1`, the inhibition is 0%.

In the case of `CCCCC[C@H](C)N1C[C@@H](COCc2ccccc2)Oc2cc(N3CCC[C@@H]3CO)ccc2S1(=O)=O`, the inhibition is 0.2%.

As to `COc1ccccc1C1=CC(=O)CCC1`, the inhibition is 47.3%.

As for `COc1cc(NC(=O)COC(=O)c2cc(S(=O)(=O)N3CCOCC3)ccc2F)cc(OC)c1`, the inhibition was -1.4%.

As to `C=C(C)CNC(=S)Nc1ccc(S(=O)(=O)Nc2cnc3ccccc3n2)cc1`, the inhibition was 9.1%.

With `O=C(NC1=CC(=O)c2ccccc2C1=O)c1ccccc1`, the inhibition was 108% (active).

With `O=S(=O)(c1cccc2nonc12)N1CCN(c2cccc(Cl)c2)CC1`, the inhibition is -11.1%.

Take `OCCNc1nc(Nc2ccc(Cl)c(Cl)c2)nc2ccccc12`: the inhibition was 57.7% (active).

As to `CCCC(NC(=O)c1ccccc1)c1nc2ccccc2n1Cc1ccc(C(=O)OC)o1` (configuration not stated), the inhibition is 0.5%.

In the case of `COc1cccc(NC(=O)CSc2nccn(-c3ccc4c(c3)OCCO4)c2=O)c1`, the inhibition was -0.2%.

Take `COc1ccc(-c2cn[nH]c2-c2ccc(OC)cc2)cc1`: the inhibition is 65.6% (active).

With `CCCCCn1c(=O)[nH]c2cc(C(=O)NCCCN3CCCCC3C)ccc2c1=O` (configuration not stated), the inhibition was -0.7%.

For `COc1ccccc1NS(=O)(=O)c1ccc(C)c(C(=O)NCC(c2ccco2)N(C)C)c1` (configuration not stated), the inhibition is 3.6%.

`CCn1c(O)c2ccc(C(=O)N=NC(=O)c3cccnc3)cc2c1O`: the inhibition is -0.4%.

Regarding `O=S(=O)(NC1CC1)c1ccc(F)c(F)c1`, the inhibition is -10.9%.

For `CCOC(=O)C1C(C)C(C(C)(C)C)N(S(=O)(=O)c2ccc(C)cc2)C1c1ccccc1` (configuration not stated), the inhibition is -9.6%.

With `CC1C(=O)Nc2ccccc2N1C(=O)c1ccc(F)cc1F` (configuration not stated), the inhibition is -3.6%.

On to `NC(=S)NN=C1CCCC(C(F)(F)F)C1` (configuration not stated), for which the inhibition was -3%.

For `O=C(CN1C(=O)NC2(CCc3ccccc32)C1=O)NC1CCCCC1` (configuration not stated), the inhibition is -1.5%.

Turning to `CC(C)(C)n1nc2c(c1NC(=O)c1cc3ccccc3o1)CSC2`, the inhibition is 0%.

Regarding `OCCn1c(-c2ccccc2)csc1=Nc1ccccc1`, the inhibition was -1.3%.

As for `CC1=NCCN1S(=O)(=O)c1ccc(Br)c(C)c1`, the inhibition was -1.3%.

Turning to `COC(=O)[C@@]12CCCN1[C@H](c1ccc(-c3ccc(F)cc3)c(OC)c1)[C@H]1C(=O)N(C)C(=O)[C@H]12`, the inhibition is -14%.

`OC(COCC1COc2ccccc2O1)CN1CCN(c2ccc(F)cc2)CC1` (configuration not stated): the inhibition is -15.5%.

With `OCCNCCOc1ccc(Cl)c(Cl)c1`, the inhibition is 6.6%.

As to `Cc1c(NC(=O)c2cc(-c3ccc(Cl)s3)nc3ccccc23)c(=O)n(-c2ccccc2)n1C`, the inhibition was 8.8%.

Turning to `COc1ccc(OC)c(NC(=O)CN(Cc2ccc(Cl)cc2)S(C)(=O)=O)c1`, the inhibition was 6.3%.

In the case of `O=C(NCc1ccccc1)C(c1cccnc1)N(C(=O)c1csnn1)c1ccc(F)cc1` (configuration not stated), the inhibition is 12.4%.

`COC(=O)c1ccc(COC(=O)c2cnc(Cl)c(Cl)c2)cc1`: the inhibition was -4.5%.

With `Cc1cccc2sc(N(CCCN(C)C)C(=O)CCS(=O)(=O)c3ccccc3)nc12`, the inhibition is 90.8% (active).

With `CCOc1ccc(OCC)c(NC(=O)CSc2nnc(Cn3cnc4ccccc43)n2C)c1`, the inhibition was 0.1%.

For the compound `CCOc1ccc(S(=O)(=O)N2CCN=C2Cc2ccccc2)cc1C`, the inhibition was 1.2%.

Regarding `Cc1ccc(C)c(NC(=O)CCC(=O)N/N=C2/CC(=O)CC(C)(C)C2)c1`, the inhibition is 3.3%.

In the case of `CCOC(=O)C1CCN(Cc2c(C(=O)N3CCOCC3)nc3c(C)cccn23)CC1`, the inhibition was -2.4%.

As to `CC(=O)Nc1ccc(NC(=O)CSc2nnnn2C2CCCCC2)cc1`, the inhibition was -2.8%.

For the compound `Oc1ccccc1-c1cc(-c2ccc(Cl)cc2)n[nH]1`, the inhibition is 92.9% (active).

For the compound `CNc1nc2c(C)cccn2c(=O)c1C=Nc1ccc(OC)cc1`, the inhibition was -1.8%.

On to `COc1ccc(/C=C(\C#N)c2c[nH]c3ccccc23)cc1`, for which the inhibition is 90.4% (active).

For the compound `CN(c1ccccc1)S(=O)(=O)c1ccc(C(=O)NCc2cccnc2)cc1`, the inhibition is -0.5%.

Regarding `Cc1ccc(NC(=S)N2CCCC(c3ccccc3)=N2)cc1`, the inhibition was 2.5%.

`COc1ccccc1N1CCN(c2ccc([N+](=O)[O-])nc2)CC1`: the inhibition is -3.5%.

For the compound `O=C(CNC(=O)N1CC(=O)Nc2ccccc21)Nc1ccc(Br)cc1F`, the inhibition was 4.6%.

Consider `COc1ccc(N=Nc2c(-c3ccc(OC)cc3)[nH]oc2=O)cc1`, for which the inhibition is -8.4%.

Take `Cc1cc(C)n(CC(O)CN(c2ccccc2)S(=O)(=O)c2ccc3ccccc3c2)n1` (configuration not stated): the inhibition was -1%.

Consider `COc1cc(C(=O)Nc2cc(C(F)(F)F)ccc2N2CCOCC2)ccc1O`, for which the inhibition is -2.1%.

Regarding `COc1ccc(C(O)C(O)(C(=O)OC(C)C)c2ccc(C)cc2)cc1` (configuration not stated), the inhibition is -2.2%.

On to `Cc1c(C(C)(C)O)[nH]c2ccc(C#N)cc12`, for which the inhibition was 2.3%.

As for `Cc1cc(C)cc(N(CC(=O)NCCSCc2ccco2)S(C)(=O)=O)c1`, the inhibition is -4.7%.

Take `CCCCCNC(=O)C(c1ccc(OC)cc1)n1c(=O)c(-c2ccccc2)nc2ccccc21` (configuration not stated): the inhibition is 5.5%.

Regarding `CCNC(=O)C1(C)CCCN(C(=O)c2c(C)noc2C)C1` (configuration not stated), the inhibition is -7.3%.

`Cc1cc2oc(=O)cc(CN(C)Cc3ccc(OC(F)F)cc3)c2cc1Cl`: the inhibition was 76.8% (active).

For the compound `CCCn1nc(C(=O)Nc2ccc3nc(C)sc3c2)c2ccccc2c1=O`, the inhibition was -2.4%.

As for `COc1ccccc1Nc1nnc(SC(C)C(=O)NC2CC2)s1` (configuration not stated), the inhibition is 1.8%.

For `COc1cccc(COc2ccc(N(C)S(=O)(=O)c3ccccc3)cc2)c1`, the inhibition was 72% (active).

Consider `COc1ccccc1CC(NC(C)=O)C(=O)NC1CCN(C(=O)Nc2ccccc2Cl)CC1` (configuration not stated), for which the inhibition is 6.8%.

As to `CC[C@@H]1CC2=C(C(=O)OC(C)(C)O2)[C@@H](CC)O1`, the inhibition was -0.8%.

Take `Cc1ccc(C2(c3ccc(C)cc3)NC(=O)N(Cc3c(C)noc3C)C2=O)cc1`: the inhibition is 4.4%.

Regarding `COc1ccccc1C1=Nc2cccc3cccc(c23)N1`, the inhibition was 65.7% (active).

As to `Cc1cc2oc(=O)cc(CN(C)Cc3ccccc3)c2cc1Cl`, the inhibition was -1.1%.

In the case of `COc1ccc(C2CC(c3cccs3)=NN2C(=O)COC(=O)c2cc3ccccc3cc2O)cc1OC` (configuration not stated), the inhibition was -2.9%.

As to `O=C1CCC([N+](=O)[O-])C(c2ccccc2Br)N1` (configuration not stated), the inhibition is -1.2%.

As for `Brc1ccccc1C1N=C(c2ccccc2)NO1` (configuration not stated), the inhibition was -3.5%.

For the compound `CCCCCCCCN1C(=O)[C@H](CC(=O)NCc2cccc3ccccc23)C[C@@]2(C(=O)OC)CCCCC=C12`, the inhibition was 5.4%.

For `O=C(COc1ccc(Cl)cc1)N1CCN(c2cccc(C(F)(F)F)c2)CC1`, the inhibition is 58.7% (active).

Turning to `CC(Nc1nc(C(F)(F)F)nc2ccccc12)c1cccs1` (configuration not stated), the inhibition is -9.6%.

Regarding `Cc1oc(-c2ccccc2Cl)[n+]([O-])c1C`, the inhibition is 58.5% (active).

On to `CCOc1cc(CN2CCCC(CO)(Cc3ccc(F)cc3F)C2)ccc1OC` (configuration not stated), for which the inhibition was 11.4%.

Consider `C=CCC[C@@H](CCCCC)OC(=O)/C=C/[C@@H](O)[C@H](O)C[C@H](O)CC=C`, for which the inhibition was -9.1%.

As for `Cc1nn(CC(=O)NCCc2ccccc2)c(=O)c2cc3occc3n12`, the inhibition is -1.6%.

For the compound `Cc1ccc(N(C(=O)CNC(=O)c2ccco2)C(C(=O)NC2CCCC2)c2ccncc2)cc1` (configuration not stated), the inhibition is -16.9%.

With `O=C(Nc1ccccc1)c1cccnc1Nc1ccccc1`, the inhibition was 99.9% (active).

Take `Cn1sc(=O)c2cc(S(=O)(=O)NC3CC3)ccc21`: the inhibition is 100% (active).

Take `COc1ccc(NS(=O)(=O)c2cc(NC(=O)CC(=O)c3ccc([N+](=O)[O-])cc3)ccc2C)cc1`: the inhibition is -16.7%.

Regarding `CCN1C(=O)[C@H]2[C@@H](c3ccc(-c4ccc(OC)cc4)cc3)N[C@@](Cc3ccccc3)(C(=O)OC)[C@H]2C1=O`, the inhibition is -2.6%.

Consider `COC(=O)c1ccccc1NC(=O)CSc1nc2c(c(=O)[nH]1)CCC2`, for which the inhibition is 8.6%.
